Experimental data: PubChem BioAssay AID2685 (National Center for Advancing Translational Sciences (NCATS), 2010)
About 2,100 (0.66%) of roughly 320,000 compounds were called active. Not shown: some 53% with an inconclusive outcome. The sample holds actives, similar compounds and a random draw of the others, so the mix is not that of the screen. Calls come from the whole dose curve; as a rule, active = well fitted inhibition curve with a large enough effect in the signal ratio, with a control signal flat (not every such curve was filed as active); inconclusive = small, poorly fitted or top-dose-only effect, or effect the other way, or a change in a side signal; inactive = flat fitted curve, though single readings scatter; the % refers to the signal ratio.

Test: qHTS Assay for Lipid Storage Modulators in Drosophila S3 Cells;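 for cell number change: cells counted by Cell Tracker Red CMTPX staining in the red channel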; for lipid storage change, negative = inhibition: % is set by controls: 0 for no effect and ±100 for the full control effect
Conditions: BODIPY lipid droplet fluorescence, 18-24 h, cells fed with added oleic acid; cell number change: measured here: cell count max response; series mostly up to 46.1 µM; lipid storage change, negative = inhibition: at the top concentration
Procedure, shortened: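 Drosophila S3 cells got compounds at several concentrations plus oleic acid (400 uM solution). Laser-scanning cytometry with 488 nm excitation read lipid droplets at 500-530 nm and cells at 575-640 nm. Percent activity was relative to 20 uM Triacsin C.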
Potency is the fitted concentration of half-maximal effect.

| Compound | outcome | lipid storage change, negative = inhibition | cell number change | Potency |
| --- | --- | --- | --- | --- |
| CC(CNC(=O)CN1C(=O)c2cccnc2Oc2ccc(Cl)cc21)c1ccccc1 (centres undefined) |  |  | -20.3% | 20.6 µM (active) |
| Cc1cccc(CS(=O)(=O)c2ncc(Cl)c(C(=O)NCc3ccc4c(c3)OCO4)n2)c1 |  |  |  | 6.51 µM (active) |
| CCc1noc(C)c1C(=O)Nc1ccccc1N1CCOCC1 |  | 24.3% (inactive) |  |  |
| CNNC(=O)C(C)NC(=O)c1ccc(Br)cc1 (centres undefined) |  | 11.6% (inactive) | 10.8% |  |
| O=C(O)CSc1nnc(-c2cccnc2)n1Cc1ccccc1 |  | 7.76% (inactive) | 0.309% |  |
| CCC1=Nc2ccccc2-c2nnc(SC)nc2O1 | inactive |  |  |  |
| CCc1nnc(NC(=O)CSc2nnc(-c3c[nH]c4ccccc34)n2C)s1 |  | 3.62% (inactive) | 4.19% |  |
| N=C1/C(=C\c2ccc(-c3cccc(Cl)c3)o2)C(=O)N=C2SC=C(c3ccccc3)N12 |  | 4.02% (inactive) | -13.8% |  |
| O=C(c1cnccn1)N1CCN(c2ccccc2F)CC1 |  | 8.36% (inactive) | -10.1% |  |
| CCN(CC(=O)NC1CCCC1)S(=O)(=O)c1ccc(C)cc1 | inactive |  |  |  |
| O=C1NCCN(Cc2ccc(Cl)c(F)c2)C1CC(=O)N1CCCCO1 (centres undefined) |  | 7.12% (inactive) | 5.73% |  |
| CCOCCCNc1nc2c(C)cccn2c(=O)c1/C=C1\SC(=S)N(C(C)CC)C1=O (centres undefined) |  |  | 29.9% | 0.461 µM (active) |
| Cc1cc(C)c(OCC(=O)Nc2nc(-c3ccccn3)cs2)c(C)c1 |  | -0.187% (inactive) | 1.77% |  |
| Cc1ccc(NC(=O)CSc2nnc(CNC(=O)c3ccco3)o2)cc1 | inactive |  |  |  |
| CC(C)(C)c1ccc(C(=O)OCC(=O)NC2CC2)cc1 | inactive |  |  |  |
| CC(C)(C)C(=O)/C=c1\s/c(=C\c2ccc(-c3ccc([N+](=O)[O-])cc3)o2)c(=O)n1CC(=O)NC(N)=O |  |  | -31.4% | 1.03 µM (active) |
| O=C(CC(NC(=O)c1ccccc1Cl)c1ccccc1)NCCc1ccc(Cl)cc1 (centres undefined) |  | 5.66% (inactive) | 10.1% |  |
| COc1cccc(C(=O)Nc2cccc(OC(C)=O)c2)c1 | inactive |  | -9.37% |  |
| Cc1c(CC(=O)O)c(=O)oc2cc3c(cc12)CCC(C)(C)O3 |  | 0.884% (inactive) | 4.46% |  |
| CCOC(=O)c1[nH]c(C)c(C(=O)NC2CCCCCC2)c1C |  | 0.0369% (inactive) | -7.97% |  |
| CCOC(=O)C(C)(C)N(Cc1ccc(C)cc1)S(=O)(=O)c1ccc(Cl)c([N+](=O)[O-])c1 | inactive |  | -25.3% |  |
| C=CCNC(=O)c1ccccc1NC(=O)c1ccc(Cl)c(S(=O)(=O)Nc2ccccc2)c1 |  | -5.77% (inactive) | -6.78% |  |
| C=CCn1c(=S)[nH]c2scc(-c3ccco3)c2c1=O |  | 1.25% (inactive) | 8.4% |  |

| Compound | outcome | lipid storage change, negative = inhibition | cell number change | Potency |
| --- | --- | --- | --- | --- |
| O=C(N/N=C/c1nn(-c2ccccc2)cc1-c1ccc(Cl)cc1)c1ccncc1 |  | -4.31% (inactive) | 11.9% |  |
| Cc1ccc(NC2SC(=O)N(CC(=O)O)C2=O)cc1 (centres undefined) |  |  | -7.73% | 23.1 µM (active) |
| CCOc1ccccc1N(CC(=O)OC)S(=O)(=O)c1ccccc1 |  | 20.8% (inactive) | 1.61% |  |
| O=C(NC(=O)c1c(Cl)cccc1Cl)Nc1ccc(Oc2cccnc2)nc1 |  | 8.04% (inactive) | 1.56% |  |
| COc1cccc(C(=O)Nc2nnc(S(=O)(=O)N3CCCC3)s2)c1 |  |  | -14.5% | 4.11 µM (active) |
| O=C(CN1C(=O)NC2(CCCC2)C1=O)OCCOc1ccc(Cl)cc1Cl | inactive |  |  |  |
| COc1cc(NC(=S)NCc2cccnc2)cc(OC)c1OC |  | 7.12% (inactive) | 5.48% |  |
| COc1ccc(NS(=O)(=O)c2ccc3c(c2)oc(=O)n3C)cc1Cl | inactive |  | 10.6% |  |
| CN(C)c1nc(N(C)C)nc(N2CCCCC2)n1 |  | 21% (inactive) | 10.3% |  |
| Fc1ccc(F)c(CN2CCN(c3ncccn3)CC2)c1 |  | 16.3% (inactive) | -0.405% |  |
| O=C(NCc1ccccc1)c1onc(CSc2nc3ccccc3[nH]2)c1C(=O)NCc1ccccc1 |  |  | -26.6% | 14.6 µM (active) |
| Cc1cc(=O)n2nc(N3CCCC3C(=O)NCCCN3CC(C)CC(C)C3)sc2n1 (centres undefined) |  |  | -13.9% | 5.17 µM (active) |
| CCOC(=O)Cc1csc(SCC(=O)Nc2ccc(C)cc2F)n1 |  | 31.2% (inactive) | -11% |  |
| CC1Cc2ccccc2N1C(=O)CSc1nnc2c(n1)[nH]c1ccccc12 (centres undefined) | inactive |  | 3.16% |  |
| CC(C)Cn1c(CN(C)Cc2ccccc2)nc2c1c(=O)n(C)c(=O)n2C | inactive |  |  |  |
| CCN(CC)S(=O)(=O)c1cccc(C(=O)NC2=NCCS2)c1 |  | -13.9% (inactive) | -2.91% |  |
| COc1ccc(NC(=O)CN2CCCN(S(=O)(=O)c3ccc(F)cc3)CC2)c(OC)c1 |  | 0.193% (inactive) | 0.557% |  |
| COc1ccccc1NC(=O)NCCN1CCCCC1 | inactive |  | 6.08% |  |
| O=C(O)C1CCCN1C(=O)Nc1ccc(F)cc1 (centres undefined) |  |  | 1.35% | 6.51 µM (active) |
| COc1cccc(-c2noc(CCCC(=O)N3CCOCC3)n2)c1 |  | -11.5% (inactive) | -4.07% |  |
| Cc1ccc(NC(=O)c2ccco2)c(NC(=O)c2ccccc2)c1 | inactive |  | 11.5% |  |
| O=S(=O)(NC1CC1)c1ccc(S(=O)(=O)N2CCC3(CC2)OCCO3)cc1 |  | 10.1% (inactive) | 0.569% |  |
| O=C(CCC(=O)c1ccc(Cl)cc1)NCc1ccccc1 | inactive |  | -20.1% |  |
